Assay results published in the supplement of paper PMC11537057.
Structures can show the parent of a compound that is named as a salt. In all, about 1,700 compounds went through this assay and about 15 (0.9%) showed activity. Only a selection was taken, and actives are over-represented in it overall. Unmarked numbers belong to inactive results.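 The calls were made as follows: active = infection cut by 80% or more with cell growth above 90% in both runs; inactive = the rest.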

System: HSV-1 strain 17 YFP-ICP4 in A549
Experiment: HSV-1 infection relative to DMSO (ICP4-YFP per H2B-RFP signal); higher = more viral infection (less antiviral activity), active = hit call of the paper
Settings: 10 µM; 48 h; MOI: 0.1
Experimental: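 Selleck FDA-approved library (L1300) screened in duplicate at 10 µM on A549 H2B-mRuby cells in 384-well plates, infected with HSV-1 strain 17 YFP-ICP4 at MOI 0.1 one hour before drug addition. Imaged after 2 days at 37°C. Cell growth (H2B-RFP) and infection (ICP4-YFP) are expressed as % of DMSO-treated wells. Hits: growth >90% and infection <20% of DMSO.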

In order of rising HSV-1 infection:
1. Cc1c(-c2ccc(O)cc2)n(Cc2ccc(OCCN3CCCCCC3)cc2)c2ccc(O)cc12 [Bazedoxifene HCl]  26.6%
2. Cc1c(-c2ccc(O)cc2)n(Cc2ccc(OCCN3CCCCCC3)cc2)c2ccc(O)cc12 [Bazedoxifene Acetate]  31.7%
3. CCCCc1nc2cc(/C=C/C(=O)NO)ccc2n1CCN(CC)CC [Pracinostat (SB939)]  44.1%
4. CCC/N=C1\S/C(=C\c2ccc(OC[C@H](O)CO)c(Cl)c2)C(=O)N1c1ccccc1C [Ponesimod]  57.6%
5. CNC(=O)c1ccc2cc([C@@]3(O)CCn4cncc43)ccc2c1 [TAK-700 (Orteronel)]  58.5%
6. CCC(=O)O[C@]1(C(=O)CCl)[C@@H](C)C[C@H]2[C@@H]3C[C@H](F)C4=CC(=O)C=C[C@]4(C)[C@@]3(F)[C@@H](O)C[C@@]21C [Halobetasol Propionate]  60.2%
7. CCOc1cc2ncc(C#N)c(Nc3ccc(OCc4ccccn4)c(Cl)c3)c2cc1NC(=O)/C=C/CN(C)C [Neratinib (HKI-272)]  73.4%
8. CN(N=O)C(=O)NC1C(O)OC(CO)C(O)C1O (centres undefined) [Streptozotocin (STZ)]  73.6%
9. COc1cc(O)c(C(=O)Nc2nc(C(=O)NCCN(C(C)C)C(C)C)cs2)cc1OC [Acotiamide hydrochloride]  75.1%
10. CNC[C@H](O)[C@@H](O)[C@H](O)[C@H](O)CO.CNC[C@H](O)[C@@H](O)[C@H](O)[C@H](O)CO.O=C([O-])CN(CCN(CC(=O)[O-])CC(=O)O)CCN(CC(=O)[O-])CC(=O)O.[Gd+3] [Gadopentetate Dimeglumine]  77.6%
11. CC1=NN(c2ccc(C)c(C)c2)C(=O)/C1=N\Nc1cccc(-c2cccc(C(=O)O)c2)c1O [Eltrombopag]  82.4%
12. COc1ccccc1OCCN [Carvedilol EP IMpurity E]  82.6%
13. O=C([O-])[C@H](O)[C@@H](O)[C@H](O)[C@H](O)CO.O=C([O-])[C@H](O)[C@@H](O)[C@H](O)[C@H](O)CO.[Ca+2] [Calcium gluconate]  83.3%
14. N[C@@H](CCC(=O)O)C(=O)[O-].[Na+] [L-Glutamic acid monosodium salt]  84.3%
15. CC(C)[C@H]1C(=O)N[C@@H](CCCN=C(N)N)C(=O)NCC(=O)N[C@@H](CC(=O)O)C(=O)N[C@H](Cc2ccccc2)C(=O)N1C  86.4%
16. CC(C)c1nc(CN(C)C(=O)N[C@@H](CCN2CCOCC2)C(=O)N[C@H](CC[C@H](Cc2ccccc2)NC(=O)OCc2cncs2)Cc2ccccc2)cs1 [Cobicistat (GS-9350)]  86.4%
17. CCCCCCCCCCCCCCCCCC(=O)O [Stearic acid]  86.7%
18. CCCSc1nc(N[C@@H]2C[C@H]2c2ccc(F)c(F)c2)c2nnn([C@@H]3C[C@H](OCCO)[C@@H](O)[C@H]3O)c2n1 [Ticagrelor]  87.1%
19. O=C(O)CSc1nnc(Br)n1-c1ccc(C2CC2)c2ccccc12 [Lesinurad]  87.1%
20. C=C1CC[C@H](O)C/C1=C/C=C1\CCC[C@]2(C)[C@@H]([C@H](C)CCCC(C)(C)O)CC[C@@H]12 [Calcifediol]  89.7%
21. N#CC1(c2ccc(NC(=O)c3cccnc3NCc3ccncc3)cc2)CCCC1  91.6%
22. CCc1ccc(Cc2ccc3c(c2)[C@]2(OC3)O[C@H](CO)[C@@H](O)[C@H](O)[C@H]2O)cc1 [Tofogliflozin(CSG 452)]  92.2%
23. CC(=C(CCOC(=O)C(C)C)SSC(CCOC(=O)C(C)C)=C(C)N(C=O)Cc1cnc(C)nc1N)N(C=O)Cc1cnc(C)nc1N (stereo in doubt) [Sulbutiamine]  92.2%
24. COc1cc(S(=O)(=O)O)ccc1O [Sulfogaiacol]  93.8%
25. C[C@@H](O)[C@@H]1NC(=O)[C@H](CCCCN)NC(=O)[C@@H](Cc2c[nH]c3ccccc23)NC(=O)[C@H](Cc2ccccc2)NC(=O)[C@@H](NC(=O)[C@H](N)Cc2ccccc2)CSSC[C@@H](C(=O)N[C@H](CO)[C@@H](C)O)NC1=O [Octreotide Acetate]  93.8%
26. CC(C)(CO)C(O)C(=O)NCCCO (racemic) [DL-Panthenol]  94%
27. COc1ccc([C@]2(C#N)CC[C@@H](C(=O)O)CC2)cc1OC1CCCC1 [Cilomilast]  94%
28. C[N+](C)(C)CC(O)CC(=O)[O-] (racemic) [DL-Carnitine HCl]  94.4%
29. Cc1c(C(=O)NN2CCCCC2)nn(-c2ccc(Cl)cc2Cl)c1-c1ccc(Cl)cc1 [Rimonabant]  94.5%
30. Cc1ccc(C(C)C)c(O)c1 [Thymol]  95.3%
31. CCC(=O)O[C@@H]1CC(=O)O[C@H](C)C/C=C/C=C/[C@H](O)[C@H](C)C[C@H](CC=O)[C@H](O[C@@H]2O[C@H](C)[C@@H](O[C@H]3C[C@@](C)(O)[C@@H](OC(=O)CC)[C@H](C)O3)[C@H](N(C)C)[C@H]2O)[C@H]1OC [Midecamycin]  96.5%
32. CC(=O)N1C[C@H](O)C[C@H]1C(=O)O [Oxaceprol]  97.8%
33. Nc1cc(N2CCCCC2)nc(N)[n+]1OS(=O)(=O)[O-] [Minoxidil sulphate]  97.8%
34. CC1=NN(c2ccc(C)c(C)c2)C(=O)/C1=N\Nc1cccc(-c2cccc(C(=O)O)c2)c1O [Eltrombopag Olamine]  99%
35. COC[C@H]1C[C@@H](c2nc(-c3ccc4c(c3)COc3cc5c(ccc6nc([C@@H]7CC[C@H](C)N7C(=O)[C@@H](NC(=O)OC)C(C)C)[nH]c65)cc3-4)c[nH]2)N(C(=O)[C@H](NC(=O)OC)c2ccccc2)C1 [Velpatasvir]  102%
36. CC(=O)OCC(CCn1cnc2cnc(N)nc21)COC(C)=O [Famciclovir]  102%
37. CCCCCCCCCCCCCCCCOc1nc2ccc(C)cc2c(=O)o1 [Cetilistat]  103%
38. CCCCCOc1ccc(-c2cc(-c3ccc(C(=O)N[C@H]4C[C@@H](O)[C@@H](O)NC(=O)[C@@H]5[C@@H](O)[C@@H](C)CN5C(=O)[C@H]([C@H](O)CC(N)=O)NC(=O)[C@H]([C@H](O)[C@@H](O)c5ccc(O)c(OS(=O)(=O)O)c5)NC(=O)[C@@H]5C[C@@H](O)CN5C(=O)[C@H]([C@@H](C)O)NC4=O)cc3)no2)cc1 [Micafungin Sodium]  105%
39. CS(=O)(=O)n1cc2c(n1)CN([C@H]1CO[C@H](c3cc(F)ccc3F)[C@@H](N)C1)C2 [Omarigliptin (MK-3102)]  106%
40. CCN(c1cc(-c2ccc(CN3CCOCC3)cc2)cc(C(=O)NCc2c(C)cc(C)[nH]c2=O)c1C)C1CCOCC1 [Tazemetostat (EPZ-6438)]  106%
41. CO/N=C(\C(=O)N[C@@H]1C(=O)N2C(C(=O)[O-])=C(C[n+]3cccc4c3CCC4)CS[C@H]12)c1csc(N)n1 [Cefpirome sulfate]  108%
42. CCOC(=O)N[C@@H]1CC[C@@H]2[C@@H](C1)C[C@H]1C(=O)O[C@H](C)[C@H]1[C@H]2/C=C/c1ccc(-c2cccc(F)c2)cn1 [Vorapaxar]  113%
43. [OH][Al]([OH])[OH] [Aluminium hydroxide]  113%
44. Cc1cc(N2CCN([C@@H]3CN[C@H](C(=O)N4CCSC4)C3)CC2)n(-c2ccccc2)n1 [Teneligliptin hydrobromide]  113%
45. CCOc1ccc(Cc2cc([C@]34OC[C@](CO)(O3)[C@@H](O)[C@H](O)[C@H]4O)ccc2Cl)cc1 [Ertugliflozin]  114%
46. CC[C@H](C)[C@H](N)C(=O)O [isoleucine]  114%
47. NC(=O)[C@@H]1CC[C@@H]2CN1C(=O)N2OS(=O)(=O)O [Avibactam sodium]  116%
48. COc1cc(O)c(C(=O)Nc2nc(C(=O)NCCN(C(C)C)C(C)C)cs2)cc1OC [Acotiamide]  116%
49. C[C@@H]1CCO[C@H]2Cn3cc(C(=O)NCc4ccc(F)cc4F)c(=O)c(O)c3C(=O)N12  122%
50. CN[C@@H]1[C@@H](O)[C@@H](O[C@@H]2[C@@H](O)[C@H](O[C@H]3O[C@H](CN)[C@@H](O)[C@H](O)[C@H]3O)[C@@H](N)C[C@H]2NC(=O)[C@@H](O)CN)OC[C@]1(C)O [Isepamicin Sulphate]  124%
51. CCc1c(Cl)c(O)c(Cl)c(O)c1C(=O)O[C@H]1[C@H](O)[C@H](OC)[C@H](OC/C2=C\C=C\C[C@H](O)/C(C)=C/[C@H](CC)[C@@H](O[C@@H]3OC(C)(C)[C@@H](OC(=O)C(C)C)[C@H](O)[C@@H]3O)/C(C)=C/C(C)=C/C[C@@H]([C@@H](C)O)OC2=O)O[C@@H]1C [Fidaxomicin]  126%

For `CN(C)c1ccc2nc3ccc(=[N+](C)C)cc-3sc2c1` [Methylene Blue], the HSV-1 infection was 3.01% (active).
In the case of `Cc1cccc(C)c1N(CC(=O)Nc1ccc(-c2ncon2)cc1)C(=O)C1CCS(=O)(=O)CC1` [Amenamevir], the HSV-1 infection is reported as 2.63% (active).
In the case of `Nc1nc(O)c2ncn(CCC(CO)CO)c2n1` [Penciclovir], the HSV-1 infection is reported as 2.92% (active).
